Data taken from PubChem BioAssay AID449762 (Southern Research Specialized Biocontainment Screening …, 2010).
The whole screen tested about 330,000 compounds, of which about 1,900 (0.58%) were called active. About 4% were inconclusive and are not listed. Not all results are given here. Results with a measured potency or affinity are listed apart. Unmarked numbers belong to inactive results. No stated cut-off is given here; in the data, inconclusive means inhibition above about 70% without an active follow-up result; inactive means below that.

Experiment: M. tuberculosis growth inhibition, HTS (AID 449762);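 further: bacterial growth assessed after seven days of incubation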
Settings: M. tuberculosis H37Rv growth inhibition, 7H9 media; at 25 µM; hits give high values

Question: For `Oc1ccccc1CN1CCN(C(O)(c2ccccc2)c2ccccc2)CC1`, which inhibition is on record?
Answer: 12.9%

Question: With `COc1cc(OC)c(C(=O)O/N=C(\N)c2ccccn2)cc1OC` as the compound, how does the inhibition read?
Answer: 7.81%

Question: Which inhibition does the source give for `N/C(=N\OC(=O)c1cc(Cl)ccc1Cl)c1ccccn1` here?
Answer: 30%

Question: For `C=CC[C@@H](CC(=O)N[C@@H](CO)Cc1ccccc1)C(=O)N[C@H](COC(=O)[C@@H](CC=C)Cc1ccc(F)cc1)C(C)(C)C`, which inhibition is on record?
Answer: -11%

Question: Which inhibition does the source give for `CCc1ccc(/C=C2/C(=O)N(CC)C(=S)N2C)s1` here?
Answer: 12.3%

Question: For `CCc1ccc(/C=C2/C(=O)N(c3ccccc3)C(=S)N2CC(=O)OC)s1`, which inhibition is on record?
Answer: 10.2%

Question: With `O=c1cc(CSc2ccc([N+](=O)[O-])cc2)nc2sccn12` as the compound, how does the inhibition read?
Answer: -11.9%

Question: With `CCN(CC)CCCNC(=O)c1cc2c(Cl)nc3ccccc3c2s1` as the compound, how does the inhibition read?
Answer: 5.92%

Question: Which inhibition does the source give for `O=C(NCCCN1CCCC1)c1cc2c(Cl)nc3ccccc3c2s1` here?
Answer: 9.47%

Question: Which inhibition does the source give for `O=[N+]([O-])c1ccc(C(=S)N2CCN(Cc3ccccc3)CC2)cc1` here?
Answer: 6.67%

Question: For `CCCCOC(=O)Nc1ccc(S(=O)(=O)Nc2cc(C)nc(C)n2)cc1`, which inhibition is on record?
Answer: 50.1%

Question: Which inhibition does the source give for `CCCCOC(=O)Nc1ccc(S(=O)(=O)Nc2nc(C)cc(C)n2)cc1` here?
Answer: 0.81%

Question: With `O=C(CSC(=S)N1CCCCC1)c1ccccc1` as the compound, how does the inhibition read?
Answer: 69.2%

Question: With `O=c1c(-c2ccc(O)cc2)coc2cc(O)ccc12` as the compound, how does the inhibition read?
Answer: 3.16%

Question: For `Cc1oc2cc(O)ccc2c(=O)c1-c1cnn(-c2ccccc2)c1`, which inhibition is on record?
Answer: -3.21%

Question: With `CCc1ccc(-c2cc(C(=O)Nc3c(C)n(C)n(-c4ccccc4)c3=O)c3ccccc3n2)s1` as the compound, how does the inhibition read?
Answer: 5.93%

Question: For `Cc1[nH]n(-c2ccccc2)c(=O)c1/C=N/N(c1ccccc1)c1ccccc1`, which inhibition is on record?
Answer: 62.4%

Question: For `CCC(=O)N/C(N)=N/c1nc(C)c2cc(C)c(C)cc2n1`, which inhibition is on record?
Answer: 7.41%

Question: For `Cc1ccc2nc(N=C(N)N)nc(C)c2c1`, which inhibition is on record?
Answer: 12.5%

Question: Which inhibition does the source give for `Cc1cc2nc(/N=C(\N)NC(=O)N3c4ccccc4Sc4ccccc43)nc(C)c2cc1C` here?
Answer: -0.79%

Question: Which inhibition does the source give for `CCCC(=O)N/C(N)=N/c1nc(C)c2cc(C)ccc2n1` here?
Answer: 45.9%

Question: With `COc1ccc(C(=O)Nc2cnccn2)cc1[N+](=O)[O-]` as the compound, how does the inhibition read?
Answer: -6.82%

Question: For `O=C(CCN1C(=O)c2ccccc2C1=O)Nc1nc2ccccc2s1`, which inhibition is on record?
Answer: 10.8%

Question: For `NC(=O)[C@@H]1CC2(CC(c3cccc(NC(=O)[C@H]4CCC(=O)N4)c3)=NO2)CN1C(=O)COc1ccc(Cl)cc1` (some centres not stated), which inhibition is on record?
Answer: 0.87%

Question: Which inhibition does the source give for `Cc1cccc(C(=O)Nc2cccc3cccnc23)c1` here?
Answer: 25.4%

Question: With `O=C(CSCc1ccccc1Cl)Nc1c[nH]c(=O)[nH]c1=O` as the compound, how does the inhibition read?
Answer: 1.55%

Question: Which inhibition does the source give for `CC(O)CNc1nc2c(c(=O)n(Cc3ccc(Cl)c(Cl)c3)c(=O)n2C)n1C` (configuration not stated) here?
Answer: 6.85%

Question: Which inhibition does the source give for `Cn1c(NCC(O)c2ccccc2)nc2c1c(=O)n(Cc1ccc(Cl)cc1)c(=O)n2C` (configuration not stated) here?
Answer: 48.9%

Question: For `CCOC(=O)c1ccc(COC(=O)CNC(=O)CNC(=O)Cc2ccccc2)cc1`, which inhibition is on record?
Answer: -12.4%

Question: With `COc1cc(OC)c(NC(=O)CCCNC(=O)Cn2cnc3sc(C)c(C)c3c2=O)cc1Cl` as the compound, how does the inhibition read?
Answer: -3.56%

Question: With `CCN(CC(=O)Nc1ccc(NC(C)=O)cc1)C(=O)c1ccccc1SCC(=O)N1CCCC1` as the compound, how does the inhibition read?
Answer: 6.02%

Question: Which inhibition does the source give for `O=C(NCCOc1ccccc1F)c1cccc(S(=O)(=O)N2CCN(c3ccccc3)CC2)c1` here?
Answer: 4.44%

Question: For `c1ccc2nc(-c3ccncc3)ccc2c1`, which inhibition is on record?
Answer: -14.1%

Question: With `c1ccc(-c2ccc3ccccc3n2)cc1` as the compound, how does the inhibition read?
Answer: -0.21%

Question: Which inhibition does the source give for `Cc1cc(C)c(C#N)c(SCC(=O)c2cc(C)n(CCc3ccccc3)c2C)n1` here?
Answer: -0.68%

Question: Which inhibition does the source give for `O=C(NCCCN1CCOCC1)c1ccc(Sc2ccc(F)cc2)c([N+](=O)[O-])c1` here?
Answer: -0.04%

Question: Which inhibition does the source give for `NS(=O)(=O)c1ccc(NC(=O)CSC2CCCCC2)cc1` here?
Answer: -6.63%

Question: With `COc1ccc(NC(=O)CNC(=O)C2CCCCC2)cc1` as the compound, how does the inhibition read?
Answer: 13.5%

Question: With `CCC(C)NC(=O)CN1C(=O)NC2(CCOc3ccccc32)C1=O` (configuration not stated) as the compound, how does the inhibition read?
Answer: 7.03%

Question: For `CC(C)C1(C(C)C)OC(=O)c2ccccc21`, which inhibition is on record?
Answer: 0.62%

Question: For `CCCn1ncc(CN2CCC(Cc3cccc(F)c3)(C(=O)OCC)CC2)c1C`, which inhibition is on record?
Answer: -1.6%

Question: For `N=c1n(Cc2ccccc2)c2ccccc2n1CC(O)COc1ccccc1` (configuration not stated), which inhibition is on record?
Answer: 14.3%

Question: With `COc1ccc(OCC(O)Cn2c(=N)n(Cc3ccccc3)c3ccccc32)cc1` (configuration not stated) as the compound, how does the inhibition read?
Answer: 26.5%

Question: For `CSCC(=O)N1CCCC(CNC(=O)c2ccc(-c3ccccc3)cc2)C1` (configuration not stated), which inhibition is on record?
Answer: 3.04%

Question: With `CC(=O)CCC(=O)N1CCCC(CNC(=O)c2ccc(-c3ccccc3)cc2)C1` (configuration not stated) as the compound, how does the inhibition read?
Answer: -4.64%

Question: Which inhibition does the source give for `CC(C)(C)OC(=O)C[C@H]1C/C=C\C[C@H](CC(=O)NCCO)C(=O)NC[C@H](c2ccccc2)OC1=O` here?
Answer: -2.46%

Question: Which inhibition does the source give for `COc1cccc(N(C(=O)CNC(=O)c2ccco2)C(C(=O)NC2CCCC2)c2ccncc2)c1` (configuration not stated) here?
Answer: 0.28%

Question: For `O=C(O)CCCn1cc(NC(=O)COc2ccccc2)cn1`, which inhibition is on record?
Answer: 1.85%

Question: Which inhibition does the source give for `O=C(Cc1ccc(Cl)cc1)NCCCn1ccnc1` here?
Answer: 0.59%

Question: Which inhibition does the source give for `Clc1ccc(SCCn2ccnc2)cc1` here?
Answer: -6.09%

Question: Which inhibition does the source give for `CCNCCNC(=O)c1c(O)c2c([nH]c1=O)CCCC2` here?
Answer: -0.1%

Question: Which inhibition does the source give for `Cc1nn(Cc2ccc(Cl)cc2Cl)c(C)c1NC(=O)CCl` here?
Answer: 70.1%

Question: Which inhibition does the source give for `Cc1ccc(CCNC(=O)C2CC(c3cccc(F)c3)=NO2)cc1` (configuration not stated) here?
Answer: 0.56%

Question: Which inhibition does the source give for `C=CCOc1ccc(CNc2nccs2)cc1OC` here?
Answer: -5.03%

Question: With `C=CCOc1c(Cl)cc(CNc2nccs2)cc1OC` as the compound, how does the inhibition read?
Answer: 56.1%

Question: With `CCCOc1ccc(C(=O)N/N=C/c2c[nH]c3ccc(Br)cc23)cc1` as the compound, how does the inhibition read?
Answer: 1.55%

Question: With `COc1ccccc1Nc1cc(C)nc2c(C)ccc([N+](=O)[O-])c12` as the compound, how does the inhibition read?
Answer: -0.28%

Question: With `Cc1cc(Nc2ccccc2)c2c([N+](=O)[O-])cc(C)c(C)c2n1` as the compound, how does the inhibition read?
Answer: 6.4%

Question: Which inhibition does the source give for `COC(=O)C1=C(COc2ccc(C=O)cc2OC)NC(=O)NC1c1cc(C)ccc1C` (configuration not stated) here?
Answer: -8.91%

Question: For `Cc1cc(C)c2oc(=O)cc(CN3CCC(C)CC3)c2c1`, which inhibition is on record?
Answer: 5.8%

Question: With `Cc1coc2c(C)c3oc(=O)c(CCC(=O)N4CCC(C(=O)NCCCC(=O)O)(c5ccccc5)CC4)c(C)c3cc12` as the compound, how does the inhibition read?
Answer: 5.29%

Question: Which inhibition does the source give for `CC12CCC(C(=O)Nc3cccnc3)(CC1=O)C2(C)C` (configuration not stated) here?
Answer: -6.21%

Question: With `O=C(NCC1CCCO1)c1ccc([N+](=O)[O-])o1` (configuration not stated) as the compound, how does the inhibition read?
Answer: -10.8%

Question: With `O=C(NN(c1ccccc1)c1ccccc1)c1ccc([N+](=O)[O-])o1` as the compound, how does the inhibition read?
Answer: 56.9%

Question: With `C=CCn1c(SCC(=O)NCC2CCCO2)nc2scc(-c3ccccc3)c2c1=O` (configuration not stated) as the compound, how does the inhibition read?
Answer: -12.7%

Question: With `CCOCCCNC(=S)NCCCNc1nc2cc3c(cc2cc1C#N)OCO3` as the compound, how does the inhibition read?
Answer: -2.17%

Question: With `Cc1ccc(C(=O)/C=C/Nc2ccc(S(=O)(=O)Nc3cc(C)nc(C)n3)cc2)cc1` as the compound, how does the inhibition read?
Answer: 4.23%

Question: For `CCOc1cc(/C=N/NC(=O)C(=O)Nc2cc(Cl)ccc2C)ccc1O`, which inhibition is on record?
Answer: 5.58%

Question: With `CC(=O)c1cnn(-c2ccccc2)c1C` as the compound, how does the inhibition read?
Answer: -0.96%

Question: With `Cc1c(C(=O)NCc2ccccc2)cnn1-c1ccccc1` as the compound, how does the inhibition read?
Answer: 0.38%

Question: With `O=C(NN=C1CCCCCC1)c1ccc(Cl)s1` as the compound, how does the inhibition read?
Answer: -7.6%

Question: Which inhibition does the source give for `O=C(Nc1ccc(N2CCN(C(=O)c3ccccc3F)CC2)cc1)c1cncc(Br)c1` here?
Answer: 32.6%

Question: Which inhibition does the source give for `COc1ccc(NC(=O)CN(C)CC(=O)N(C)C2(C#N)CCC(C)CC2)cc1` (configuration not stated) here?
Answer: 6.58%

Question: With `O=C1Nc2ccccc2/C1=N\c1sc2c(c1C(=O)Nc1ccccc1)CCCC2` as the compound, how does the inhibition read?
Answer: -6.89%

Question: With `COc1ccc(-c2noc(N3CCC(C(=O)Nc4ccccc4F)CC3)n2)cc1` as the compound, how does the inhibition read?
Answer: -6.51%

Question: With `CSc1nc(C)c2c(n1)N(c1ccc(F)cc1)CC2` as the compound, how does the inhibition read?
Answer: 5.53%

Question: For `COc1ccc(N2CCc3c(C)nc(SC)nc32)cc1`, which inhibition is on record?
Answer: 37.6%

Question: With `Cc1cccc(NC(=O)Cn2nnc(-c3cccs3)n2)c1C` as the compound, how does the inhibition read?
Answer: 4.16%

Question: Which inhibition does the source give for `Cc1cc2ccccc2c(=O)n1CC(=O)NCC(=O)N1CCN(c2ccccc2)CC1` here?
Answer: 3.46%

Question: For `CC12CCC(C(=O)N3CCCCCC3)(OC1=O)C2(C)C` (configuration not stated), which inhibition is on record?
Answer: 0.66%

Question: For `O=C(c1ccc2nc(N3CCOCC3)sc2c1)N1CCN(C(=O)c2ccco2)CC1`, which inhibition is on record?
Answer: -6.14%

Question: For `O=C(c1ccc2nc(N3CCOCC3)sc2c1)N1CCCC1`, which inhibition is on record?
Answer: -5.7%

Question: For `Cc1ccc(S(=O)(=O)N(C)c2ccc(OCC(=O)Nc3ccc(C(=O)N(C)C)cc3)cc2)cc1C`, which inhibition is on record?
Answer: -1.34%

Question: Which inhibition does the source give for `Cn1cc(C(=O)N/N=C/C2=C(N3CCOCC3)C(=C/c3ccc([N+](=O)[O-])cc3)/CC2)ccc1=O` here?
Answer: 2.15%

Question: For `COc1cc(C(=O)NC(=S)Nc2ccc3[nH]c(=O)[nH]c3c2)cc(OC)c1OC`, which inhibition is on record?
Answer: 5.44%

Question: Which inhibition does the source give for `COCCCN1C(=O)C(=O)/C(=C(/O)c2ccc(OC)cc2)C12C(=O)N(C)c1ccccc12` (configuration not stated) here?
Answer: 0.02%

Question: With `O=C(/C=C\c1cccs1)c1c(O)ccc2ccc(=O)oc12` as the compound, how does the inhibition read?
Answer: 69.8%

Question: For `CCN(CC)S(=O)(=O)c1ccc2oc(SCC(=O)NCc3ccccc3)nc2c1`, which inhibition is on record?
Answer: -7.94%

Question: With `CCN(CC)S(=O)(=O)c1ccc2oc(SCC(=O)NC3CC3)nc2c1` as the compound, how does the inhibition read?
Answer: -7.6%

Question: For `COC(=O)C1=C(C)N(c2ccc(OC)cc2)C(=O)/C1=C\c1cccs1`, which inhibition is on record?
Answer: -1.06%

Question: Which inhibition does the source give for `CC(=O)c1ccc(OCC(=O)c2cc(C)n(-c3ccc4c(c3)OCO4)c2C)cc1` here?
Answer: -1.32%

Question: With `O=C(c1cc(Br)ccc1Cl)N1CCN(c2ncccn2)CC1` as the compound, how does the inhibition read?
Answer: 6.19%
